Laboratory results taken from the supplement of paper PMC11732987, “Enantioselective OTUD7B fragment discovery through chemoproteomics screening and high-throughput optimisation” (Communications Chemistry, 2025).

Key:
Experiment in all cases: log2 ratio of Biotin-Ahx-Ub-VS probe labelling (fragment/DMSO); higher = less target engagement (more negative = stronger competition), active = hit call of the paper (q ≤ 0.05, log2 ratio ≤ -1)
Conditions in all cases: compound concentration: 200 uM; treatment time: 3 h
[1] = molecular target: USP9X (UniProt Q93008)
Procedure, shortened: (§1)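 HEK293T lysate (495 µg per sample, in Tris/CHAPS/IGEPAL buffer with protease inhibitors) was treated in triplicate with fragment at 200 µM or with DMSO for 3 h. It was then treated with Biotin-Ahx-Ub-VS (0.5 µM final) for 1 h. Labelled DUBs were NeutrAvidin-enriched, digested with LysC and trypsin, and run by diaPASEF LC-MS/MS. Spectronaut label-free quantities were global-median-normalised. Values are average log2 ratios fragment/DMSO by unpaired t-test, using proteins with ≥2 unique peptides.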

[2] = molecular target: UniProt O00487
Chain of UniProt O00487 (O00487 whole entry): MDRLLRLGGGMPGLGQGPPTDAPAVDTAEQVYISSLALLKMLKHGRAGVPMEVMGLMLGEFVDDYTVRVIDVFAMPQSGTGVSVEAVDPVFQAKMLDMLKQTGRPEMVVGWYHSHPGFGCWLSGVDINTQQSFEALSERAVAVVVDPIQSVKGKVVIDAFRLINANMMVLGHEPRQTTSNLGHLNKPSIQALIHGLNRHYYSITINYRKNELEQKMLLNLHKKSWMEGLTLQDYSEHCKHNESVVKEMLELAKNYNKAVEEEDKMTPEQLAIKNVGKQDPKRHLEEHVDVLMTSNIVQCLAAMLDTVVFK
Procedure, shortened: as §1

[3] = molecular target: UniProt O00507
Chain of UniProt O00507 (O00507 whole entry): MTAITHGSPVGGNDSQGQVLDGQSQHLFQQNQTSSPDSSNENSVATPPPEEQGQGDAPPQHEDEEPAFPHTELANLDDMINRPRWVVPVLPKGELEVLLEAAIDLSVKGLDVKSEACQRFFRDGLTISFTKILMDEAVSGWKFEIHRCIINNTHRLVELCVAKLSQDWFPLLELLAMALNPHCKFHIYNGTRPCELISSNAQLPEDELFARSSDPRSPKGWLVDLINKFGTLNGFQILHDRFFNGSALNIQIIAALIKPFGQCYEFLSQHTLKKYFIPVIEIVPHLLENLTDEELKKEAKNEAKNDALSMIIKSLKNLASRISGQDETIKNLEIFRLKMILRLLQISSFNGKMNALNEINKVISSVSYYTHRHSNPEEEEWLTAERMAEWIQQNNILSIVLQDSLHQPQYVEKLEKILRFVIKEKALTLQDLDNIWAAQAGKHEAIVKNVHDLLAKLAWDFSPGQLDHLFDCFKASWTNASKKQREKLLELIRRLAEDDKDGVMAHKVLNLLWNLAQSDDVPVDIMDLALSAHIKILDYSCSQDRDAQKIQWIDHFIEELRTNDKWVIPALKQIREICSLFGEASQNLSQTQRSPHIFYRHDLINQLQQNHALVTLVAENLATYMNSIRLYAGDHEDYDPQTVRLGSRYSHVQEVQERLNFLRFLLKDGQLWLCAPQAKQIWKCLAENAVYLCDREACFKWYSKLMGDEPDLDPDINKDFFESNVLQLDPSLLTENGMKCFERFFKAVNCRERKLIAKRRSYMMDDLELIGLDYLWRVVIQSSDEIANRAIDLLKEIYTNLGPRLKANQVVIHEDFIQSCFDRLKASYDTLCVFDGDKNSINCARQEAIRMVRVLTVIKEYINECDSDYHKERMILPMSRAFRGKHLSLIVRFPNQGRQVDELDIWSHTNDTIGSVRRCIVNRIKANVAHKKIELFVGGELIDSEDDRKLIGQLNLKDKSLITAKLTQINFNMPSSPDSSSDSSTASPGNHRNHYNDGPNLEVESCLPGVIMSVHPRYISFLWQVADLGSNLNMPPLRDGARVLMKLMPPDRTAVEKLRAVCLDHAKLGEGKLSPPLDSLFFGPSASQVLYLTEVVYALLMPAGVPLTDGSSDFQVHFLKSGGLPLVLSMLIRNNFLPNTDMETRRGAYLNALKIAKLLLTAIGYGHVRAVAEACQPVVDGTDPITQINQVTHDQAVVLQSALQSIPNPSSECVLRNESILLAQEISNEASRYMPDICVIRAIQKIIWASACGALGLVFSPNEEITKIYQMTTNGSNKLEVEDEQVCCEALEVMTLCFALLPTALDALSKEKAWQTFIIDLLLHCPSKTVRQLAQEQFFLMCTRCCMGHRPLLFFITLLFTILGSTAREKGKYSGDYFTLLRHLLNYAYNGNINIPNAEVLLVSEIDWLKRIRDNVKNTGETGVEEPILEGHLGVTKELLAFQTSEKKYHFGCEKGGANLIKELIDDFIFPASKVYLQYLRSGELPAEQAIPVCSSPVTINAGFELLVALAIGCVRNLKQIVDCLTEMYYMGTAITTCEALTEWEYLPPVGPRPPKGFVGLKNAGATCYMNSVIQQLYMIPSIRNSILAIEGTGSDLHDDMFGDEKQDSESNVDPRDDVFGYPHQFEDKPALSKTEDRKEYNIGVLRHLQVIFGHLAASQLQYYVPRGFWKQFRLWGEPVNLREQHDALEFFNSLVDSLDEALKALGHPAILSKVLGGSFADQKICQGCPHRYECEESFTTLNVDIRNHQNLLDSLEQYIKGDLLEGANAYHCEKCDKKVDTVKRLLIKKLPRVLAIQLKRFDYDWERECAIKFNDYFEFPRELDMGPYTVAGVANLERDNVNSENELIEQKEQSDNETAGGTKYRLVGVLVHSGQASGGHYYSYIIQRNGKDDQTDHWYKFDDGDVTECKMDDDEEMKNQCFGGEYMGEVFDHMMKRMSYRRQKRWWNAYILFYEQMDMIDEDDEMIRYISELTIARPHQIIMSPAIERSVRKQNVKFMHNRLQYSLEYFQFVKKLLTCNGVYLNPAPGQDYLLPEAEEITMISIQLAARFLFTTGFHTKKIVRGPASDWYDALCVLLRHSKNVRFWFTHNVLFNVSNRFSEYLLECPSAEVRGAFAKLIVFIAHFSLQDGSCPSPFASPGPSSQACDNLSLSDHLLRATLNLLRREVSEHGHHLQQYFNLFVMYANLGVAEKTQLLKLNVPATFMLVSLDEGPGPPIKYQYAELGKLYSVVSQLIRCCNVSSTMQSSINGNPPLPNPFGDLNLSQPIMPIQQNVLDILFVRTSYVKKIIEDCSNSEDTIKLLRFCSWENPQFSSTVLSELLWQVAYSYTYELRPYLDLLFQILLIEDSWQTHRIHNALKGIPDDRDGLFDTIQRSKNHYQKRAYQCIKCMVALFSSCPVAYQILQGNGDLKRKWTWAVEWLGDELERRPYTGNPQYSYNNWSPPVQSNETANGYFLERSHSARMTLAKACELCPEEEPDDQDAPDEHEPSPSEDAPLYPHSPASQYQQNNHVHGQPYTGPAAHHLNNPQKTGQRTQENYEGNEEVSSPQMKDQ
Procedure, shortened: as §1

[4] = molecular target: UniProt P51784
Chain of UniProt P51784 (P51784 whole entry): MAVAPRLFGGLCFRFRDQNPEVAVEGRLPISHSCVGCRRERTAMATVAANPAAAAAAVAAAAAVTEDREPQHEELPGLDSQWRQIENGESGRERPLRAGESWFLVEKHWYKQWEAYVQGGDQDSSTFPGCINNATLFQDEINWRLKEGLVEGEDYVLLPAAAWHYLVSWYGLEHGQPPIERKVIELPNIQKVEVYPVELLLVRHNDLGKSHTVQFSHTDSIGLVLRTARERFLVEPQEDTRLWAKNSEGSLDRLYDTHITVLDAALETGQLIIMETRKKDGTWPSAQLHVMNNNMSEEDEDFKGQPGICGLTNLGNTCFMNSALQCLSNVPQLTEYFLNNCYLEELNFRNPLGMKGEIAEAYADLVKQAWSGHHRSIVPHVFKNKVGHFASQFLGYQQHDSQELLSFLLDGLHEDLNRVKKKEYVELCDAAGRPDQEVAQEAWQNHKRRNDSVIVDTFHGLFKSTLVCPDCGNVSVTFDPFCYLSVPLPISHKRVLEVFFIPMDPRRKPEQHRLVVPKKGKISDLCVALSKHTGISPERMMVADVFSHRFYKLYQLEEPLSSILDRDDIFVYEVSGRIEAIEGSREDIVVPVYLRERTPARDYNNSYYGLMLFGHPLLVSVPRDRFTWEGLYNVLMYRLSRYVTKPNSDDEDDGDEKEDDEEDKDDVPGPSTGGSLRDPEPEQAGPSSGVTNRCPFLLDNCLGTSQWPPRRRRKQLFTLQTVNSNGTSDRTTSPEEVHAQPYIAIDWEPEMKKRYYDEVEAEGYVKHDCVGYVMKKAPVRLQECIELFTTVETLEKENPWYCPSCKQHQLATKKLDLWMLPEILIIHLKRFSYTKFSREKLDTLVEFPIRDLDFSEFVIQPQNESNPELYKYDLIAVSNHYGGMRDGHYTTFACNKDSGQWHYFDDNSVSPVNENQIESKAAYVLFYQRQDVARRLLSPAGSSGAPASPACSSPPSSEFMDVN
Procedure, shortened: as §1

[5] = molecular target: T1, UniProt Q5T2D3
T1 sequence (whole entry): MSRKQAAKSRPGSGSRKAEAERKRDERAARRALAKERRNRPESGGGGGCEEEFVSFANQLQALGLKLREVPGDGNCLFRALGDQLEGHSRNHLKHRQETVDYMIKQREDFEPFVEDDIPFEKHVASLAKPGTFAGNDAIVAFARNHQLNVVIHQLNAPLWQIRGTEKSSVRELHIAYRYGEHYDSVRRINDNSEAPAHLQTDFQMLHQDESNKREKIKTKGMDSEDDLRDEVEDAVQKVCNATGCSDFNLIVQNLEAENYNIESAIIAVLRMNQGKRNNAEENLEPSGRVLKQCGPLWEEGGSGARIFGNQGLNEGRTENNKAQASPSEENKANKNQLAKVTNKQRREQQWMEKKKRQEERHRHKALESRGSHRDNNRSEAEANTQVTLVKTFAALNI
Procedure, shortened: as §1

[6] = molecular target: T2, UniProt Q8TE49
T2 sequence (whole entry): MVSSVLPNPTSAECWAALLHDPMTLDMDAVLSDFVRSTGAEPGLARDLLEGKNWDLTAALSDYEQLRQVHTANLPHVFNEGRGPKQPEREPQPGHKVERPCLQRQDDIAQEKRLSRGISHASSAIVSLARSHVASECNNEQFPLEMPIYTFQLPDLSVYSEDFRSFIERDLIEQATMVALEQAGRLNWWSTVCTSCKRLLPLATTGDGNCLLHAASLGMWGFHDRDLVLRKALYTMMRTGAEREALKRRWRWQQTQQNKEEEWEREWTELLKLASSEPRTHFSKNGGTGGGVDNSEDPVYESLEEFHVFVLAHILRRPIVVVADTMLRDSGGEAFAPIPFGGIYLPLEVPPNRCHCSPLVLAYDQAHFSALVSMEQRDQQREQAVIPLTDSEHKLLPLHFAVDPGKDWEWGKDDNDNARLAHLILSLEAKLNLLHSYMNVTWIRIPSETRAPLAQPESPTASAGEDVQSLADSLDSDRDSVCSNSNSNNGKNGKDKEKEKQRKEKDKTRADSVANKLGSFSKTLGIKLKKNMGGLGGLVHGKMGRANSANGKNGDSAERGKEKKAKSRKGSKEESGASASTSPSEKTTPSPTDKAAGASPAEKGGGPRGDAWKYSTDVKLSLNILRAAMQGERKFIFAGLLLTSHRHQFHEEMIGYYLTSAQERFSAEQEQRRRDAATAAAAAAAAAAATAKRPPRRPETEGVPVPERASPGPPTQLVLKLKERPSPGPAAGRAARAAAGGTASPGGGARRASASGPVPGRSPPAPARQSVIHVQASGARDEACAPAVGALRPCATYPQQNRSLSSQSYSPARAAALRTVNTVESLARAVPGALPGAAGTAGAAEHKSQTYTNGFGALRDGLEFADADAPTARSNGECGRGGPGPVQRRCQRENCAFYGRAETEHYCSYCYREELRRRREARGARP
Procedure, shortened: as §1

[7] = molecular target: T3, UniProt Q9P2H5
T3 sequence (whole entry): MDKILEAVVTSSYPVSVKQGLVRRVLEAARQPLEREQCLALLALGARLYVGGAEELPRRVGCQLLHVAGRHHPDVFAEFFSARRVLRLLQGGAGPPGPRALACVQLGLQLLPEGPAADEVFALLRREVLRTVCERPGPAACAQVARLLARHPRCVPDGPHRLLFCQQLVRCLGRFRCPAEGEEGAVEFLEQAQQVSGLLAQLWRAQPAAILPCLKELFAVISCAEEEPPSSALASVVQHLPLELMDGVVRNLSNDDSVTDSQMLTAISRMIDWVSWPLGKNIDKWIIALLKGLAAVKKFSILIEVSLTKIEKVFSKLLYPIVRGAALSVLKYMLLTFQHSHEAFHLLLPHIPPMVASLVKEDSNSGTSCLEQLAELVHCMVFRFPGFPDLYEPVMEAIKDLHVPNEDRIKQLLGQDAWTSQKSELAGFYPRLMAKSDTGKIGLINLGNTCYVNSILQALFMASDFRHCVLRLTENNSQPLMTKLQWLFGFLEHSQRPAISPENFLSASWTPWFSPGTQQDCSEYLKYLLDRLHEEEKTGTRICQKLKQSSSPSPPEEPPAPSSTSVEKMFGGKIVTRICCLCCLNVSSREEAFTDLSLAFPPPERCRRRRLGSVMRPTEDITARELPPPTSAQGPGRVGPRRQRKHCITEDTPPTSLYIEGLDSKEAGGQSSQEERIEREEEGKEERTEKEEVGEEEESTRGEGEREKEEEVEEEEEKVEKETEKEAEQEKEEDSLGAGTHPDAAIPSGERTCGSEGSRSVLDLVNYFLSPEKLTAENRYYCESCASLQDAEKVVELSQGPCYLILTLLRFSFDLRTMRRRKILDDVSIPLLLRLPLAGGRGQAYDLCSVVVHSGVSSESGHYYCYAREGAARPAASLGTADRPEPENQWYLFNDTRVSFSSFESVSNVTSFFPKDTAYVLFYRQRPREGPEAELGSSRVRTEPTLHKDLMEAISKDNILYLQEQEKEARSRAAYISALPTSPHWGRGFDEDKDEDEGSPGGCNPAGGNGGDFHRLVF
Procedure, shortened: as §1

[8] = molecular target: T4, UniProt Q9UGI0
T4 sequence (whole entry): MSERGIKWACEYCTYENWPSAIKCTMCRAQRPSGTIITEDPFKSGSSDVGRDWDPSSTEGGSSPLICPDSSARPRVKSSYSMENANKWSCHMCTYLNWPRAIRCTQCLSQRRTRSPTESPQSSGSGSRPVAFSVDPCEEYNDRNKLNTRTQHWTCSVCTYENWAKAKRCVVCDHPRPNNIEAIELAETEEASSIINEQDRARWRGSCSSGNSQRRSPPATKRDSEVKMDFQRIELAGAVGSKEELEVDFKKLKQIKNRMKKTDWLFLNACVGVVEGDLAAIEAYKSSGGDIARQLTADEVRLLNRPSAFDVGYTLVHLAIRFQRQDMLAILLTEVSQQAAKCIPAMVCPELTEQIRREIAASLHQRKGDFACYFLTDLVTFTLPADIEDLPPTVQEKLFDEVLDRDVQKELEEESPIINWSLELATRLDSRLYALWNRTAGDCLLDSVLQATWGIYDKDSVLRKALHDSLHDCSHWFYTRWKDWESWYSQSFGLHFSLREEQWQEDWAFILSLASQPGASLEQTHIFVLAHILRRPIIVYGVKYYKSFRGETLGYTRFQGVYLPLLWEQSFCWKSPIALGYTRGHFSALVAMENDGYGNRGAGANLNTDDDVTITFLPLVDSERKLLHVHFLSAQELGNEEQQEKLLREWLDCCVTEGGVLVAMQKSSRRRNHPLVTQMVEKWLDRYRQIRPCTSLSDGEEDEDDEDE
Procedure, shortened: as §1

[9] = molecular target: T5, YOD1 (UniProt Q5VVQ6)
T5 sequence (whole entry): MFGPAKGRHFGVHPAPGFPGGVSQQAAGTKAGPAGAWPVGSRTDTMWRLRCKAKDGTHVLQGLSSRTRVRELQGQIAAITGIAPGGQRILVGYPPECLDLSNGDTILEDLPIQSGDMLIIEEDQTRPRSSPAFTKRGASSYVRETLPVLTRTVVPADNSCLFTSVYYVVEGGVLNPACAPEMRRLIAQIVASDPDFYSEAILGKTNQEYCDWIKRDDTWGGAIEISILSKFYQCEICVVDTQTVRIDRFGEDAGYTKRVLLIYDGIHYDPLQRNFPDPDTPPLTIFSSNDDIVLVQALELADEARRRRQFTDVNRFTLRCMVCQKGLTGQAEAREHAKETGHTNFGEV
Procedure, shortened: as §1

Measured: log2 ratio of Biotin-Ahx-Ub-VS probe labelling

C[C@H]1CN(C(=O)CCl)CCN1C(=O)c1cnn(C)c1.Cl
inactive: [1] -0.221 | [2] -0.129 | [3] 0.326 | [4] 0.00812 | [5] -0.292 | [6] -0.57 | [7] -0.408 | [8] 0.189 | [9] 0.0183
